# The campaign covered roughly 340,000 compounds. About 8,500 (2.5%) were called active. Shown is part of a subset that was picked to be rich in actives. A number with no mark means an inactive call.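 Rule for the calls: active = melting temperature shift of at least 10% of the positive control shift, at one fixed dose; inactive = the rest.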
# Tested on: Glutamate receptor ionotropic, NMDA 3A (GRIN3A) ligand-binding domain
# Assay: binders of NR3A ligand-binding domain, primary screen, biophysical, differential scanning fluorimetry, uHTS (AID 1259313)
# Settings: NR3A LBD differential scanning fluorimetry, at 25 µM, stronger effect = higher value, 0% = protein alone, 100% = glycine-bound protein
row,SMILES,Tm shift relative to glycine control
1,CCNc1nc(N)nc(-c2cc(Cl)ccc2OC)n1,1.29%
2,CN(C)N=Nc1ccc2nc[nH]c2c1,-1.21%
3,COC(=O)c1cccc(-n2[nH]nnc2=S)c1,-0.34%
4,Cc1ccc(-n2nc3ccc(NC(=O)/C=C/c4ccco4)cc3n2)cc1C,32.1% (active)
5,COc1cccc(CNS(=O)(=O)c2ccc3c(c2)N(C(C)=O)CCS3)c1,11.5% (active)
6,O=C(N/N=C/c1ccc(Cl)c(Cl)c1)c1ccc2nc[nH]c2c1,27.4% (active)
7,O=C(CC1C(=O)NCCN1CC(c1ccccc1)c1ccccc1)NCCc1cn[nH]c1 (stereo unspecified),-1%
8,CC(C)CNC(=O)COC(=O)c1ccccc1OCC(=O)Nc1ccc(Br)cc1,0.17%
9,CC(=O)c1cccc(NC(=S)N2CCN(S(C)(=O)=O)CC2)c1,-1.28%
10,COc1ccc(CCn2nnnc2C(c2ccccc2)N2CCN(C)CC2)cc1OC (stereo unspecified),10.2% (active)
11,Cc1onc(-c2ccccc2Cl)c1C(=O)OCC(=O)c1ccccc1,-1.07%
12,CC(C)(C)c1ccc(/C=C/C(=O)NCCCn2ccnc2)cc1,-0.74%
13,O=C(CCN1C(=O)c2ccccc2C1=O)NNC(=O)c1ccc(Cl)cc1Cl,-1.46%
14,CCc1nc(SCC(=O)NNC(=O)c2ccc(C)cc2)c2ccccc2n1,-0.6%
15,O=C(CN1CCOc2ccccc21)N1CCC(Cc2ccccc2)CC1,-1.44%
16,O=C(Nc1ccc(Cl)cc1)C1c2cccc[n+]2CC(=O)N1Cc1ccc2c(c1)OCO2 (stereo unspecified),0.68%
17,O=C(C[C@H]1C[C@H](C(=O)N2CCOCC2)[C@@]2(CCC3CCCC3)c3[nH]c4ccc(Cl)cc4c3CCN2C1=O)NCc1ccco1,3%
18,c1ccc(C(=NNc2nc3ccccc3s2)c2ccccn2)cc1,-7.5%
19,COc1ccc2nc(Nc3nc4cc5c(cc4s3)OCCO5)sc2c1,12.4% (active)
20,CCOC(=O)NC(=O)CSc1nnc(SCCC(=O)O)s1,-2.83%
21,COc1ccc(C(C(=O)NCC2CCCO2)N(C(=O)Cn2nnc3ccccc32)c2ccc(NC(C)=O)cc2)cc1OC (stereo unspecified),1.93%
22,CCOn1c(=O)c(=O)n(O)c2ccccc21,6.16%
23,CN(C)C=NC(=O)c1cccn1-c1ncc(C(F)(F)F)cc1Cl,-1.59%

row,SMILES,Tm shift relative to glycine control
1,COc1cc(C(=O)NCC(=O)N2CC=C(c3ccccc3)CC2)cc(OC)c1OC,0.85%
2,CN(C)Cc1c(O)ccc2occ(C(O)c3ccccc3)c12 (stereo unspecified),-0.8%
3,Cc1ccc2c(c1)N(CC(=O)N(Cc1ccccn1)Cc1ccco1)C(=O)C(C(C)C)O2 (stereo unspecified),0.17%
4,COc1ccccc1C(=O)OCC(=O)NCCNC(=O)COC(=O)c1ccccc1OC,-2.11%
5,CCCN1C(=O)C(NS(=O)(=O)c2ccc(N)cc2)(C(F)(F)F)C(C(=O)OC)=C1C (stereo unspecified),13.6% (active)
6,CCOC(=O)N1CCN(C(=O)COc2ccc(Br)cc2)CC1,10.1% (active)
7,Cc1cccc(Nc2nc3c(S(=O)(=O)c4ccccc4)nnn3c3ccccc23)c1C,1.31%
8,S=C(Nc1cccc(Cl)c1)Nc1ccc2cn[nH]c2c1,13% (active)
9,COc1ccc2nc(C)cc(Nc3cccc(C(=O)O)c3)c2c1,-1.4%
10,COc1cc(OC)cc(C(=O)Nc2ccc(-c3nc4ccccc4o3)c(O)c2)c1,35.4% (active)
11,Cc1ccc(NC(=O)CN2CCC3(O)CCCCC3C2c2ccc3c(c2)OCO3)c(C)c1 (stereo unspecified),1.39%
12,O=C1NC(c2ccccc2)Cc2ccncc21 (stereo unspecified),0.42%
13,COc1cc(S(=O)(=O)N2CCN(C(=O)C3CC3)CC2)ccc1NC(C)=O,1.2%
14,CCC(=O)Nc1nc(C)c(C(=O)Nc2cccc(Cl)c2)s1,0.19%
15,CC(=O)N(Cc1cccs1)C1CCOC(C)(C)C1 (stereo unspecified),-1.65%
16,Cc1cccc(C)c1NC(=O)CSc1nc2c([nH]1)c(=O)n(C)c(=O)n2C,-0.47%
17,COc1ccc(CNC(=O)CCCn2nc(C)c([N+](=O)[O-])c2C)cc1,2.36%
18,O=C(Nc1cc(S(=O)(=O)Nc2ccc(Cl)cc2)ccc1O)c1ccc(F)cc1F,37.7% (active)
19,Nc1cccc(S(=O)(=O)Nc2ccc(SC(F)F)cc2)c1,-8.52%
20,Nc1ccc(S(=O)(=O)Nc2nccc(/C=C/c3ccc(Br)s3)n2)cc1,3.72%
21,CC(C)CN(C(=O)CN1CCN(S(=O)(=O)c2ccccc2)CC1)c1c(N)n(CC(C)C)c(=O)[nH]c1=O,-2.36%
22,O=C(CN1CCN(C(=S)NC2CCCC2)CC1)Nc1ccc(Oc2ccccc2)cc1,-2.87%
23,CCC(C(=O)NCCC(C)C)N(Cc1ccccc1Cl)C(=O)c1snc(C(N)=O)c1N (stereo unspecified),-0.19%

row,SMILES,Tm shift relative to glycine control
1,Cn1cccc1C(=O)OCC(=O)NCCc1ccccc1,-0.25%
2,N#CCCN(C(=O)COC(=O)C1CCN(c2ccc(C(F)(F)F)cn2)CC1)c1ccc(F)cc1,1.13%
3,COc1cccc(C=CC(=O)C=CC=Cc2ccccc2)c1,-1.98%
4,COc1ccc(/C=C/c2nnc(NC(=O)C(C)C)s2)cc1,6.05%
5,Cc1ccc(O/C=C2\OC(=O)c3ccccc32)cc1,49.4% (active)
6,COc1ccc(CCNC(=O)CCCCCNC(=O)N2CCn3c2nc2ccccc23)cc1OC,-1.29%
7,CC(C)CCNC(=O)C(C)N(C(=O)Cn1nnc(-c2ccc(F)cc2)n1)C1CCCC1 (stereo unspecified),22.9% (active)
8,Nc1ccc(SCCN2C(=O)c3ccccc3C2=O)cc1,-0.18%
9,O=[N+]([O-])c1cc(Br)c(O)c(/C=N/Nc2nc3ccccc3s2)c1,24.4% (active)
10,Cc1cccc(C(=O)Nc2ccc(C(=O)N/N=C/c3cccc(C)n3)cc2)c1,-13.7%
11,Nc1nnn(CC(=O)N/N=C/c2ccccc2)n1,-2.09%
12,COC(=O)c1ccc(/C=N/OCC(=O)Nc2cc(F)ccc2F)cc1,1.06%
13,Cc1ccc(S(=O)(=O)N2CCN(CC(=O)N/N=C/c3ccc(Br)s3)CC2)cc1,0.82%
14,CC(C)C[C@H](NC(=O)N1CCn2c1nc1ccccc12)C(=O)NC1CC1,-0.74%
15,COc1ccccc1C(=O)NC(CCSC)C(=O)N1CCN(C(C)=O)CC1 (stereo unspecified),-1.22%
16,C=CCNC(=S)N1CCc2[nH]c3ccccc3c2C1,-15.2%
17,O=C(O)C(CCc1ccccn1)c1ccccc1 (stereo unspecified),0.46%
18,COc1ccc(Br)cc1C(=O)NC(=S)Nc1cc(-c2nc3ccccc3[nH]2)ccc1C,25.9% (active)
19,COc1cc(/C=C2\SC(=O)NC2=O)ccc1OCc1ccc(Cl)nc1,25.9% (active)
20,O=C(CSc1nc2ccc([N+](=O)[O-])cc2[nH]1)c1ccc(Cl)cc1,18.5% (active)
21,Cc1ccc(-n2c(C)cc(/C=N\NC(=O)CC(=O)NC(C)C)c2C)cc1,-0.09%
22,CC(Sc1nc(-c2ccccc2)cc(C(F)(F)F)n1)C(=O)Nc1ccc2c(c1)OCO2 (stereo unspecified),-3.7%
23,O=C(Nc1cccc(-c2cccc(Cl)c2)c1)C1CCN(C2CCC2)CC1,-0.08%

row,SMILES,Tm shift relative to glycine control
1,CS(=O)(=O)c1sc(C(=O)NC(=S)Nc2ccc(OC(F)(F)F)cc2)c2c1C=CCC2,11.4% (active)
2,CCOC(=O)NN1C(=O)c2ccccc2NC1c1ccccc1O (stereo unspecified),1.62%
3,CCC(C)(C)n1nnnc1CN1CCN(c2nc3ccc(C)cc3cc2C#N)CC1,0.62%
4,Oc1ccccc1C1=NN(c2ccccc2)C(c2ccccc2)C1 (stereo unspecified),11.9% (active)
5,CCOc1cc(/C=N/O)ccc1OCc1ccccc1F,-0.35%
6,CCCCNC(=O)c1ccccc1NC(=O)c1ccccc1N(C)S(C)(=O)=O,0.62%
7,CCOC(=O)c1cc2cc(C)ccc2[nH]1,0.1%
8,Nc1nnc(SCC(=O)Nc2ccc3nc(SCC(=O)Nc4ccccc4)sc3c2)s1,29.3% (active)
9,CC(C)(Oc1ccc(Cl)cc1)C(=O)OCC(=O)NCCc1ccc(S(N)(=O)=O)cc1,-1.31%
10,C#CCOCCOCCOCCNc1nc(N2CCN(C(=O)C([C@@H](C)CC)n3cc(C(N)COC(=O)C(F)(F)F)nn3)CC2)nc(N2CCN(C(=O)[C@H](CCCCN)n3cc(C(N)CC(C)C)nn3)CC2)n1 (stereo partly specified),3.3%
11,COC(=O)c1cn(CC(=O)NCc2cccs2)c2ccccc12,11.7% (active)
12,O=C(OCc1ccc(-c2ccccc2)cc1)c1cccc(O)c1,9.28%
13,C#CCOCCOCCOCCNc1nc(N2CCN(C(=O)Cn3cc(CCCCN)nn3)CC2)nc(N2CCN(C(=O)[C@H](CCCCN)n3cc(CCC(=O)O)nn3)CC2)n1,1.78%
14,CCCN(CC1COc2ccccc2O1)C(=S)Nc1ccc(C)cc1 (stereo unspecified),-4.99%
15,Cc1c(/C=N\NC(=O)c2cc3ccccc3o2)c2ccccc2n1C,2.79%
16,CCOC(=O)C(=Cc1ccccc1OC)C(=O)OCC,0.09%
17,COc1ccc(-n2c(SCC(=O)NCc3ccco3)nnc2-c2c[nH]c3ccccc23)cc1,-3.71%
18,C=CCOc1c(CNn2cn[nH]c2=S)cccc1OC,1.48%
19,COc1ccc(CN2CC(C(=O)NC3CCCCC3)CC2=O)cc1 (stereo unspecified),2.45%
20,O=C(NCc1cccs1)c1cc(-c2ccccn2)nc2ccc(Br)cc12,-0.39%
21,Oc1ccc(/C=N/N(Cc2ccccc2)c2ccccc2)cc1,8.8%
22,COc1ccc(Br)cc1CN(C)CC(=O)Nc1cc(Cl)cc(Cl)c1,-14.8%
